Results from PubChem BioAssay.
Activity calls are given as the source filed them. Unless noted, the rule behind the calls is not given here.

What was measured:
[1] = compound effects on lung adenocarcinoma cell viability – A549, calcein-AM fluorescence, 48 h, basal, profiling panel (AID 1162); conditions: higher = more signal; note: test concentration not given here
[2] = compound effects on differentiated 3T3-L1 adipocyte viability – cell-based, 3T3-L1 adipocytes, calcein-AM fluorescence, 48 h, basal, profiling panel (AID 1163); conditions: 3T3-L1 adipocytes viability, higher = more signal; note: test concentration not given here
[3] = compound effects on hepatocellular carcinoma cell viability – HepG2, calcein-AM fluorescence, 48 h, basal, profiling panel (AID 1164); conditions: higher = more signal; note: test concentration not given here
[4] = compound effects on multiple myeloma cell viability – MM1S, calcein-AM fluorescence, 48 h, basal, profiling panel (AID 1165); conditions: higher = more signal; note: test concentration not given here
[5] = calcein-AM signal in unstimulated myeloma cells – cell-based, calcein-AM fluorescence, 48 h, PK04 Diversity Set, profiling panel (AID 1166); conditions: RPMI8226 myeloma viability, higher = more signal;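 note: cells grown under basal conditions without added stimulus; test concentration not given here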
[6] = JC-1 mitochondrial signal, unstimulated HepG2 cells – cell-based, JC-1 fluorescence, 24 h, 100 nL compound, profiling panel (AID 1167); conditions: HepG2 mitochondrial potential, higher = more signal; note: test concentration not given here
[7] = JC-1 mitochondrial signal, unstimulated adipocytes – cell-based, JC-1 fluorescence, 3T3-L1 adipocytes, 24 h, 100 nL compound, profiling panel (AID 1168); conditions: JC-1 mitochondrial fluorescence, higher = more signal, called active from +8 up or from −8 down; note: test concentration not given here
[8] = JC-1 mitochondrial signal, unstimulated myeloma cells – cell-based, JC-1 fluorescence, RPMI8226, 24 h, 100 nL compound, profiling panel (AID 1169); conditions: JC-1 mitochondrial potential fluorescence, higher = more signal; note: test concentration not given here
[9] = JC-1 mitochondrial signal, unstimulated MM1S myeloma – cell-based, JC-1 fluorescence, 24 h, 100 nL compound, profiling panel (AID 1170); conditions: MM1S mitochondrial potential, higher = more signal; note: test concentration not given here
[10] = resazurin metabolic signal in A549 cells – cell-based, resazurin fluorescence, 24 h, PK04 Diversity Set, profiling panel (AID 1171); conditions: A549 viability, higher = more signal, called active from +8 up or from −8 down; note: test concentration not given here
[11] = resazurin metabolic signal in HepG2 cells – cell-based, resazurin fluorescence, 24 h, PK04 Diversity Set, profiling panel (AID 1172); conditions: HepG2 viability, higher = more signal; note: test concentration not given here
[12] = budding yeast growth changes without added modifier – OD600, strain BY4716, 24 h, basal condition, primary screen (AID 1173); conditions: S. cerevisiae BY4716 growth, OD600, 24 h; higher = more signal, called active from +8 up or from −8 down
[13] = viability profiling in MM1S myeloma cells – cell-based, resazurin fluorescence, basal, 24 h, PK04 Diversity Set, profiling panel (AID 1174); conditions: higher = more signal, called active from +8 up or from −8 down; note: test concentration not given here
[14] = biological target: Dihydroorotate dehydrogenase (quinone), mitochondrial (Plasmodium falciparum (isolate 3D7)) (UniProt Q08210); experiment: inhibition of P. falciparum DHODH – biochemical, C-terminal His tag, absorbance 600 nm, primary screen (AID 1175); conditions: PfDHODH enzyme, DCIP absorbance 600 nm; higher = more signal, called active from +8 up or from −8 down;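 note: recombinant parasite enzyme with a five histidine tag at its C terminus; test concentration not given here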
[15] = inhibition of PAO1 biofilm formation – strain PAO1, LB-PBS medium, absorbance 600 nm, primary screen (AID 1176); note: test concentration not given here; conditions: P. aeruginosa PAO1 growth/biofilm, A600, 12 h; higher = more signal
[16] = growth modulation of vineyard yeast isolate – strain RM11-1a, OD600, basal, 24 h, primary screen (AID 1177);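 note: cultures grown under basal conditions with no added stressor; test concentration not given here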; conditions: S. cerevisiae RM11-1a growth, OD600, 24 h; higher = more signal, called active from +8 up or from −8 down
[17] = growth of efflux-deficient E. coli DRC39 – strain DRC39, OD650, 24 h, E. coli filamentation inducers, primary screen (AID 1178);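 note: growth measured as culture turbidity by optical density at 650 nm; test concentration not given here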; conditions: E. coli DRC39 acrAB, higher = more signal, called active from +8 up or from −8 down
[18] = growth of efflux-deficient E. coli DRC39 – strain DRC39, OD650, 48 h, E. coli filamentation inducers, primary screen (AID 1179);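 note: screen aims at cell division blockers that make cells filament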; conditions: E. coli DRC39 delta-acrAB growth, higher = more signal, called active from +8 up or from −8 down
[19] = viability profiling in RPMI8226 myeloma cells – cell-based, resazurin fluorescence, basal, 24 h, PK04 Diversity Set, profiling panel (AID 1180); conditions: higher = more signal;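 note: RPMI8826 multiple myeloma cell line at 5000 cells per well; test concentration not given here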
[20] = biological target: E3 ubiquitin-protein ligase XIAP (Homo sapiens) (UniProt P98170); experiment: small molecules binding XIAP protein – biophysical, small-molecule microarray, fluorescence 635 nm, primary screen (AID 1181); conditions: higher = more signal;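 note: score merges 667 nm emission and signal to noise over triplicate slides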
E3 ubiquitin-protein ligase XIAP (Homo sapiens), sequence (P98170 whole entry, looked up): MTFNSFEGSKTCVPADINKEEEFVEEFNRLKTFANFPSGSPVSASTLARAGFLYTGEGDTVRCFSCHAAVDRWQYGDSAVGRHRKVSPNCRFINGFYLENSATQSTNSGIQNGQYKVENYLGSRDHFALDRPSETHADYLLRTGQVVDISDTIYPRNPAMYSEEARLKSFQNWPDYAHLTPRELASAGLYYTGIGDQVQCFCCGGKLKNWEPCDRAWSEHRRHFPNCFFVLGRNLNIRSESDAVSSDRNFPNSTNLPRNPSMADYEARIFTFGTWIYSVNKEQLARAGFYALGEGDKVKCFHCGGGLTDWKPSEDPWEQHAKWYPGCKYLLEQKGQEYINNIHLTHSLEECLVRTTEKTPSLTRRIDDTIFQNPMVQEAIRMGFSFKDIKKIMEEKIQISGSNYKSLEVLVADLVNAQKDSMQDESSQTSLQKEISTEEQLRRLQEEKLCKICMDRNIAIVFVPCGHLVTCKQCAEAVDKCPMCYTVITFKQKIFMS

Dihydroorotate dehydrogenase (quinone), mitochondrial (Plasmodium falciparum (isolate 3D7)), sequence (Q08210 whole entry, looked up): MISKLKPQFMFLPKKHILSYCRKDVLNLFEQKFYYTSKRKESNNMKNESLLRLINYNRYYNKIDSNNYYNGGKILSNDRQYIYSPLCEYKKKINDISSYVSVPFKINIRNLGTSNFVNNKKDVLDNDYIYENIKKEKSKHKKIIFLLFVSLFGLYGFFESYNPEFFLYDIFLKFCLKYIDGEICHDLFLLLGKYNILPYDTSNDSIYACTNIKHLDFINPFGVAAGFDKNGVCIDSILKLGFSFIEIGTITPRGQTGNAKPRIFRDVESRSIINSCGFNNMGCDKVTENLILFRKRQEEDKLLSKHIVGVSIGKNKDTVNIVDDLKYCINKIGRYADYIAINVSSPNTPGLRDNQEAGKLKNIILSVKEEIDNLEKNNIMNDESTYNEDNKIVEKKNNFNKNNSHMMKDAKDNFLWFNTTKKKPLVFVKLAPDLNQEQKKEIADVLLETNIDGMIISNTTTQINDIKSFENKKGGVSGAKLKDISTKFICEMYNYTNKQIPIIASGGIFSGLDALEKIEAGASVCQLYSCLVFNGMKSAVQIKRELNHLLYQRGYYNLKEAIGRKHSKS

Row | SMILES | z-score [1] | z-score [2] | z-score [3] | z-score [4] | z-score [5] | z-score [6] | z-score [7] | z-score [8] | z-score [9] | z-score [10] | z-score [11] | z-score [12] | z-score [13] | composite z-score [14] | z-score [15] | z-score [16] | z-score [17] | z-score [18] | z-score [19] | composite z-score [20]
1 | CCN(CC)CC(O)CN1CCCCc2nc(C)c(C)cc21 (stereo not given) | -0.0127 | -0.054 | 0.776 | 0.288 | 0.378 | 0.68 | 0.109 (inactive) | 0.316 | -0.989 | 0.985 (inactive) | -0.148 | -0.571 (inactive) | 0.423 (inactive) | -2.78 (inactive) | 0.711 (inactive) | -1.48 (inactive) | 0.721 (inactive) | 0.0142 (inactive) | 0.259 | -0.271
2 | CC(CCN1CCCc2nc(C)c(C)cc21)=NOC[C@@H](C)[C@H](OCc1ccccc1)C(C)C | 0.803 | 1.05 | 1.18 | -2.37 | 0.0389 | 1.94 | -0.584 (inactive) | 0.395 | -1.46 | -0.602 (inactive) | -0.135 | -3.26 (inactive) | 0.0518 (inactive) | -2.07 (inactive) | -0.0417 (inactive) | -1.86 (inactive) | -0.787 (inactive) | 0.262 (inactive) | -0.0093 | 0.0153
3 | CC(C)[C@@H](OCc1ccccc1)[C@H](C)C=NO[C@H](C)c1cn([C@@H]2COC[C@H]2O)nn1 | 0.569 | -0.478 | -0.0131 | 0.0238 | -0.0081 | -0.479 | -0.98 (inactive) | 0.608 | -0.601 | -0.516 (inactive) | -0.507 | -1.28 (inactive) | -0.648 (inactive) | -0.498 (inactive) | -0.0296 (inactive) | -0.0941 (inactive) | 0.462 (inactive) | 0.178 (inactive) | -0.64 | -0.173
4 | COC(=O)CC=C[C@@H](C)[C@@H](C=NOC(C)CN1CCCCc2nc(C)c(C)cc21)NS(=O)(=O)c1ccc(C)cc1 (stereo not given in full) | -0.366 | 0.61 | 0.0477 | 0.0238 | -0.141 | -0.246 | -0.442 (inactive) | -1.02 | -0.0131 | -0.204 (inactive) | -0.194 | 0.434 (inactive) | -0.71 (inactive) | -0.069 (inactive) | 0.0525 (inactive) | -0.472 (inactive) | 0.424 (inactive) | 0.607 (inactive) | 0.0077 | -0.244
5 | CON=C[C@@H](OC)[C@H](C)C=CCC(=O)OC | -0.0933 | -0.105 | 0.262 | 0.253 | 0.205 | -0.34 | -1.2 (inactive) | 0.673 | 0.856 | 0.213 (inactive) | 0.0392 | -0.117 (inactive) | 0.293 (inactive) | -0.241 (inactive) | 0.0738 (inactive) | -0.557 (inactive) | -0.311 (inactive) | -2.25 (inactive) | -0.274 | -0.162
6 | CCOC(=O)[C@H](Cc1ccccc1)NC(=O)CCC1CC(OC(=O)NCCc2ccc(F)cc2)CC2(CCCC(COC(=O)NCCOc3ccccc3)O2)O1 (stereo not given in full) | 0.613 | -0.156 | 0.141 | -0.565 | -1.25 | 1.71 | 0.508 (inactive) | -0.218 | -0.123 | 0.264 (inactive) | 0.121 | -0.245 (inactive) | -0.02 (inactive) | -0.189 (inactive) | 0.651 (inactive) | 0.408 (inactive) | 0.417 (inactive) | 0.343 (inactive) | 0.194 | -0.0166
7 | CC(=O)OC[C@H]1O[C@H](CC=NO[C@@H](C)c2cc(-c3c(C)cc(C)cc3C)no2)C=C[C@@H]1OC(C)=O | -0.937 | 0.318 | -0.799 | 0.267 | -1.29 | -0.158 | -0.845 (inactive) | 0.774 | -0.322 | -0.0973 (inactive) | -0.583 | 0.493 (inactive) | -0.523 (inactive) | 0.272 (inactive) | -1.17 (inactive) | 0.142 (inactive) | 0.165 (inactive) | 0.105 (inactive) | 0.138 | -0.126
8 | CC(CCN1CCCCc2nc(C)c(C)cc21)=NOC[C@@H](O)[C@H]1O[C@@H]2OC(C)(C)O[C@@H]2[C@H]1O | -0.638 | -0.566 | -1.33 | -0.22 | -0.177 | -0.536 | -1.31 (inactive) | -0.0542 | -0.477 | 0.0214 (inactive) | -0.825 | -0.546 (inactive) | -1.03 (inactive) | -0.183 (inactive) | 0.335 (inactive) | -0.382 (inactive) | 0.78 (inactive) | -0.887 (inactive) | -0.216 | -0.0323
9 | CC(C)(C)N1C(=O)[C@H]2[C@H]3[C@H](O)[C@H](O)CC(=NNC(=O)OCc4ccccc4)[C@H]3CC[C@H]2C1=O | -1.13 | 1.11 | -0.516 | -0.269 | -0.934 | -0.639 | -1.49 (inactive) | -0.411 | -0.823 | 0.321 (inactive) | -0.558 | -4.15 (inactive) | 0.0137 (inactive) | -2.25 (inactive) | 0.118 (inactive) | -0.589 (inactive) | 0.352 (inactive) | -0.645 (inactive) | -0.198 | 0.0282
